# Measured values as given in the supplement of paper PMC8728848.
# The full list was thinned out, with the strongest signals kept by preference.
# Experiments:
# Assay in all cases: glycan array binding signal (z-score within array); higher = stronger binding
# Details in all cases: glycan notation: IUPAC condensed, linker removed
# [1] = target: Fuc(a1-2)Gal(b1-4)GlcNAc(b1-2)Man(a1-3)[Fuc(a1-2)Gal(b1-4)GlcNAc(b1-2)Man(a1-6)]Man(b1-4)GlcNAc(b1-4)[Fuc(a1-6)]GlcNAc
# Procedure, shortened: (§1)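 Glycan array data were curated from 3228 arrays in the Consortium for Functional Glycomics database and kept only where the protein sequence was available. Glycan names were converted to IUPAC-condensed notation, and columns mapping to the same glycan were averaged. The binding signal is a within-array Z-score, averaged across arrays of the same protein sequence at different concentrations or buffers and across linkers. Negative Z-scores can be read as non-binding.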
# [2] = target: Fuc(a1-2)[Gal(a1-3)]Gal(b1-3)GalNAc
# Procedure, shortened: as §1
# [3] = target: Fuc(a1-2)[Gal(a1-4)]Gal(b1-4)GlcNAc
# Procedure, shortened: as §1
# [4] = target: Fuc(a1-2)[GalNAc(a1-3)]Gal(b1-4)Glc
# Procedure, shortened: as §1
# [5] = target: Fuc(a1-2)[GalNAc(a1-3)]Gal(b1-4)[Fuc(a1-3)]GlcNAc(b1-3)GalNAc
# Procedure, shortened: as §1
# [6] = target: Fuc(a1-3)[GalNAc(b1-4)]GlcNAc
# Procedure, shortened: as §1
# [7] = target: Gal(a1-3)GalNAc
# Procedure, shortened: as §1
# [8] = target: Gal(a1-3)[Gal(a1-4)]Gal(b1-4)GlcNAc
# Procedure, shortened: as §1
# [9] = target: Gal(a1-4)Gal(b1-4)Glc
# Procedure, shortened: as §1
# [10] = target: Gal(b1-2)Gal
# Procedure, shortened: as §1
# [11] = target: Gal(b1-3)GalNAc(b1-4)Gal(b1-4)Glc
# Procedure, shortened: as §1
# [12] = target: Gal(b1-3)GlcNAc
# Procedure, shortened: as §1
# [13] = target: Gal(b1-3)GlcNAc(b1-2)Man(a1-3)[Gal(b1-3)GlcNAc(b1-2)Man(a1-6)]Man(b1-4)GlcNAc(b1-4)GlcNAc
# Procedure, shortened: as §1
# [14] = target: Gal(b1-3)GlcNAc(b1-3)Gal(b1-4)Glc
# Procedure, shortened: as §1
# [15] = target: Gal(b1-3)GlcNAc(b1-3)Gal(b1-4)GlcNAc(b1-3)Gal(b1-4)GlcNAc(b1-2)[Gal(b1-3)GlcNAc(b1-3)Gal(b1-4)GlcNAc(b1-3)Gal(b1-4)GlcNAc(b1-6)]Man(a1-6)[Gal(b1-3)GlcNAc(b1-3)Gal(b1-4)GlcNAc(b1-3)Gal(b1-4)GlcNAc(b1-2)Man(a1-3)]Man(b1-4)GlcNAc(b1-4)[Fuc(a1-6)]GlcNAc
# Procedure, shortened: as §1
# [16] = target: Gal(b1-3)GlcNAc(b1-6)[Gal(b1-3)]GalNAc
# Procedure, shortened: as §1
# [17] = target: Gal(b1-3)[Fuc(a1-4)]GlcNAc(b1-2)Man(a1-3)[Gal(b1-3)[Fuc(a1-4)]GlcNAc(b1-2)Man(a1-6)]Man(b1-4)GlcNAc(b1-4)[Fuc(a1-6)]GlcNAc
# Procedure, shortened: as §1
# [18] = target: Gal(b1-3)[Fuc(a1-4)]GlcNAc(b1-6)GalNAc
# Procedure, shortened: as §1
# [19] = target: Gal(b1-4)GlcNAc(b1-2)Man(a1-6)[GlcNAc(b1-2)Man(a1-3)]Man(b1-4)GlcNAc(b1-4)GlcNAc
# Procedure, shortened: as §1
# [20] = target: Gal(b1-4)GlcNAc(b1-3)Gal(b1-4)Glc
# Procedure, shortened: as §1
# [21] = target: Gal(b1-4)GlcNAc(b1-3)Gal(b1-4)GlcNAc(b1-2)Man(a1-3)[Gal(b1-4)GlcNAc(b1-3)Gal(b1-4)GlcNAc(b1-2)Man(a1-6)]Man(b1-4)GlcNAc(b1-4)GlcNAc
# Procedure, shortened: as §1
# [22] = target: Gal(b1-4)GlcNAc(b1-3)Gal(b1-4)GlcNAc(b1-3)Gal(b1-4)GlcNAc(b1-3)Gal(b1-4)GlcNAc(b1-2)Man(a1-3)[Gal(b1-4)GlcNAc(b1-3)Gal(b1-4)GlcNAc(b1-3)Gal(b1-4)GlcNAc(b1-3)Gal(b1-4)GlcNAc(b1-2)Man(a1-6)]Man(b1-4)GlcNAc(b1-4)[Fuc(a1-6)]GlcNAc
# Procedure, shortened: as §1
# [23] = target: Gal(b1-4)GlcNAc(b1-3)GalNAc
# Procedure, shortened: as §1
# [24] = target: Gal3S(b1-4)Glc6S
# Procedure, shortened: as §1
# [25] = target: Gal3S(b1-4)[Fuc(a1-3)]Glc6S
# Procedure, shortened: as §1
# [26] = target: GalNAc(b1-3)Gal(a1-4)Gal(b1-4)GlcNAc
# Procedure, shortened: as §1
# [27] = target: GalNAc(b1-4)GlcNAc
# Procedure, shortened: as §1
# [28] = target: GalNAc4S6S(b1-4)GlcNAc
# Procedure, shortened: as §1
# [29] = target: GlcNAc(a1-3)Gal(b1-4)GlcNAc
# Procedure, shortened: as §1
# [30] = target: GlcNAc(a1-4)Gal(b1-4)GalNAc
# Procedure, shortened: as §1
# [31] = target: GlcNAc(b1-3)Gal(b1-4)GlcNAc(b1-6)[Gal(b1-3)]GalNAc
# Procedure, shortened: as §1
# [32] = target: GlcNAc(b1-4)GlcNAc(b1-4)GlcNAc
# Procedure, shortened: as §1
# [33] = target: Kdn(a2-6)Gal(b1-4)GlcNAc
# Procedure, shortened: as §1
# [34] = target: Man(a1-2)Man(a1-6)[Man(a1-3)]Man(a1-6)[Man(a1-2)Man(a1-2)Man(a1-3)]Man(b1-4)GlcNAc(b1-4)GlcNAc
# Procedure, shortened: as §1
# [35] = target: Neu5Ac(a2-3)Gal(b1-4)GlcNAc(b1-2)Man(a1-3)[Neu5Ac(a2-3)Gal(b1-4)GlcNAc(b1-2)Man(a1-6)]Man(b1-4)GlcNAc(b1-4)GlcNAc
# Procedure, shortened: as §1
# [36] = target: Neu5Ac(a2-3)Gal(b1-4)GlcNAc(b1-3)[Neu5Ac(a2-3)Gal(b1-4)GlcNAc(b1-6)]GalNAc
# Procedure, shortened: as §1
# [37] = target: Neu5Ac(a2-3)Gal(b1-4)GlcNAc(b1-6)GalNAc
# Procedure, shortened: as §1
# [38] = target: Neu5Ac(a2-3)Gal(b1-4)GlcNAc6S
# Procedure, shortened: as §1
# [39] = target: Neu5Ac(a2-3)[GalNAc(b1-4)]Gal(b1-4)GlcNAc
# Procedure, shortened: as §1
# [40] = target: Neu5Ac(a2-8)Neu5Ac(a2-3)Gal(b1-4)Glc
# Procedure, shortened: as §1
# [41] = target: Neu5Ac(b2-6)Gal(b1-4)GlcNAc
# Procedure, shortened: as §1
# [42] = target: Neu5Gc(b2-6)Gal(b1-4)GlcNAc
# Procedure, shortened: as §1
binder,measurement,setting,value
"AT1G15820(2) (Arabidopsis thaliana), Q9LMQ2 (protein) MAMAVSGAVLSGLGSSFLTGGKRGATALASGVGTGAQRVGRKTLIVAAAAAQPKKSWIPAVKGGGNFLDPEWLDGSLPGDFGFDPLGLGKDPAFLKWYREAELIHGRWAMAAVLGIFVGQAWSGVAWFEAGAQPDAIAPFSFGSLLGTQLLLMGWVESKRWVDFFNPDSQSVEWATPWSKTAENFANYTGDQGYPGGRFFDPLGLAGKNRDGVYEPDFEKLERLKLAEIKHSRLAMVAMLIFYFEAGQGKTPLGALGL",glycan array binding signal (z-score),[1],-0.613
same,glycan array binding signal (z-score),[2],-0.022
same,glycan array binding signal (z-score),[3],1.93
same,glycan array binding signal (z-score),[4],-0.507
same,glycan array binding signal (z-score),[5],6.82
same,glycan array binding signal (z-score),[6],1.79
same,glycan array binding signal (z-score),[7],3.12
same,glycan array binding signal (z-score),[8],9.8
same,glycan array binding signal (z-score),[9],2.16
same,glycan array binding signal (z-score),[10],0.453
same,glycan array binding signal (z-score),[11],2.89
same,glycan array binding signal (z-score),[12],0.12
same,glycan array binding signal (z-score),[13],0.477
same,glycan array binding signal (z-score),[14],-0.032
same,glycan array binding signal (z-score),[15],1.41
same,glycan array binding signal (z-score),[16],0.112
same,glycan array binding signal (z-score),[17],-0.308
same,glycan array binding signal (z-score),[18],-0.229
same,glycan array binding signal (z-score),[19],0.324
same,glycan array binding signal (z-score),[20],-0.362
same,glycan array binding signal (z-score),[21],0.779
same,glycan array binding signal (z-score),[22],0.197
same,glycan array binding signal (z-score),[23],-0.445
same,glycan array binding signal (z-score),[24],0.421
same,glycan array binding signal (z-score),[25],1.96
same,glycan array binding signal (z-score),[26],3.99
same,glycan array binding signal (z-score),[27],8.56
same,glycan array binding signal (z-score),[28],-0.032
same,glycan array binding signal (z-score),[29],-0.384
same,glycan array binding signal (z-score),[30],0.069
same,glycan array binding signal (z-score),[31],-0.16
same,glycan array binding signal (z-score),[32],-0.425
same,glycan array binding signal (z-score),[33],-0.581
same,glycan array binding signal (z-score),[34],-0.821
same,glycan array binding signal (z-score),[35],-0.363
same,glycan array binding signal (z-score),[36],0.172
same,glycan array binding signal (z-score),[37],-0.315
same,glycan array binding signal (z-score),[38],-0.028
same,glycan array binding signal (z-score),[39],-0.469
same,glycan array binding signal (z-score),[40],-0.326
same,glycan array binding signal (z-score),[41],-0.408
same,glycan array binding signal (z-score),[42],-0.566
